From the supplement of paper PMC6555819 come the findings set out here.

This test has as its system PPARg:RXRa 30nM:10nM, anti-RXR (NR concentration 30 nM, RXRa partner concentration 10 nM). As to the kind of experiment: PBM binding z-score (relative to random genomic background probes); higher = stronger binding; sequences stand for … in GC…GCGATTGACAGCGTAGAATGAAGG
In a few lines: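 For binding z-scores, the reference was random background probes on custom Agilent 4×180K protein-binding microarrays. These arrays were incubated 1 h with ligand-free nuclear receptor dimers in PBS pH 7.4, 2% milk, 0.02% Triton X-100, 1 mM DTT, 0.2 mg/mL BSA and 0.4 mg/ml salmon testes DNA. Fluorescence was scanned after antibody detection of each partner (one per run) and regression-normalized.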
Turning to CAAACTAGGTCACCGGAAGGTCCAAGTCCGCATG, the PBM binding z-score was found to be 5.06.
The same measure for TCTTGTAGATCATTAGAGGTTAAGAAAGTGCGCT: 2.85.
The value for TCTTGTAGATCAACAGGAGGCTAAGAAAGATCGA was 2.28.
The value for TTAACAAGGTGAGCTGAGGTCGTTGATCCAACTC was 0.415; that for ACAGACAGGTGAGTGAAGCTAACTCAGCTGGACG was -0.443; that for GCTGCTAGGTCAGGTTGGTCAGCTTACGGGTACG was -0.57.
ACTAGCAGGCCAAGTTTGGGTCACACAAACAAAG registered a PBM binding z-score of -0.154.
TCTTGTAGATCAATAGCGGTTAAGAAAGTGCGCT showed a PBM binding z-score of 2.75.
The value for ATCTCGAGGTAAGACTCAGTTCAGTGAAGAACGC was -0.212.
The value for AGAATGAGGTTAATATCAGGGAAACAGAATACAT was 0.981; that for GCTAGCAGGCCATTTGGGTCATTCAATGACGGGC was -0.872; that for GATACAGGGCCAAGGCCAGAGTACGCGTATTGAT was -0.269.
The value for CGAAATAGGTCAAGGACAGTGAATCTCCGCACGC was 4.2; that for ATCTCTAGGTAAACAAGTTCAGTGAATGCCGAAC was 0.448.
The sequence AGATGTAGGTTATCGGGTCATTCAGTTTGCGCAT registered a PBM binding z-score of 3.56.
The value for TCGTGTAGGTTAGTCGGGGCATTCAGCCAACATA was 2.34; that for TCTCAAAGTTCAAAGGTAACGTAAGTATCCACAC was 5.16; that for TCATATAGGTAAACAGATGAAAGTCCGTAAGTTA was 3.81.
The sequence CCTGCTAGGTCAGTGGTCAGCTAAAGCAGCTCGC had a PBM binding z-score of 0.178.
As to TAAACAGGGTCAAAGGCCAGAGTACGAATGTCGA, the PBM binding z-score was 6.91.
In turn, AGGACGAGGGCACGCTGAGTTGATAGCAGAGTAG returned a PBM binding z-score of -0.0581.
The value for GATACAGGGTCAGCTGGAGGCCAGAGTATGGAAA was 1.24.
With CGTCCGAGGTCAGCAGGTCAGTGAAAGCGACGTG, the PBM binding z-score is 1.73.
The same measure for ATACCAAGGCGATCGTGAGGTCGTTGATACTAAC: -0.383.
TAGAGTAGGTTAGGGGCATTCAGAATGGCGTCGA: the PBM binding z-score is 1.48.
The same measure for CCTTACGGGTCAACGTTATAGCACGGGTGGTACG: 1.52.
For ATACCAAGGTGATCGTAAGGTCGTTGATACTAAC, the PBM binding z-score is 0.111.
The value for ATACCAAGGTGATCGTGAGGTCGTGGATACTAAC was -0.103; that for GCTCGGTGGACAAGGTCAGAGCTTTGTCCGTAGA was -0.712.
The same measure for CCTAGCTGGTCAGGAGGTCACACACCGGATATGA: 1.08.
The value for AGAATGAGGTTATTAAGTTCAGGGAATTGCGGTC was 0.695; that for TCTTGTAGATCAAAGGTTAACAAAGCCGAAGCCT was 7.57; that for CGTGCAAGGTCAGCAGGTCAGTGAAAGCGACGTG was 1.7.
GCGACTGGGGCATCAGCAGGTTACCAGAACTTAA displayed a PBM binding z-score of -0.35.
The same measure for AGTCAAAGTTCATCTATGTAACGTAAGATATGCT: 3.03; for AGTCATAGTTCAGGACGAGGTAACGTAAAGCACG: 0.782; for AGTCAAAGTGCACTAGGTAACGTAAGATTCAGCT: 1.04.
Regarding TCGAGAAGGTTACCAATGGGGCATTCAGCTTTCT, the PBM binding z-score amounted to 2.
The same measure for TCTAGTTGGTCAAAGGTCACACAGTCGAAATGCG: 10.
The same measure for CGAACTAGGTAATCCAGGACAGTGAATACATTGA: 0.536.
